Targets with a hit are over-represented here; the source holds about 8,800 in all. About 0.5% of all pairs of compound and target were hits. Values without a mark were called inactive.
Columns and labels:
Test in all cases: log2 fold change, soluble protein after heating vs DMSO (PISA); higher = thermal stabilisation; K562 lysate, 10 uM; active = over 0.2 and 3.5 SD of the protein, either way, in both replicates (recomputed)
lapatinib = compound: CS(=O)(=O)CCNCc1ccc(-c2ccc3ncnc(Nc4ccc(OCc5cccc(F)c5)c(Cl)c4)c3c2)o1 [lapatinib]
Summary of the method: (§1)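 To prepare the extract, K562 pellets were dounce-homogenised in PBS pH 7.4 with 1 mM MgCl2, giving crude material at 1 mg/mL protein. This was treated with 10 μM compound for 30 min, then heated in aliquots for 3 min over 48°C-58°C before pooling and addition of NP-40 to 0.5% at 4°C. Centrifugation at 21,000xg for 90 min left soluble protein in the supernatant, which TMTpro 16plex LC-MS/MS quantified with equalised channel sums. Results are log-two fold changes in thermal stability compared with solvent controls, from duplicates.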

pictilisib = compound: CS(=O)(=O)N1CCN(Cc2cc3nc(-c4cccc5[nH]ncc45)nc(N4CCOCC4)c3s2)CC1 [pictilisib]
Summary of the method: as §1

crizotinib = compound: C[C@@H](Oc1cc(-c2cnn(C3CCNCC3)c2)cnc1N)c1c(Cl)ccc(F)c1Cl [crizotinib]
Summary of the method: as §1

[1] = compound: C[C@H](C1=CC=C(C=C1)C(=O)NC2=C3C=CNC3=NC=C2)N
Summary of the method: as §1

duvelisib = compound: C[C@H](Nc1ncnc2nc[nH]c12)c1cc2cccc(Cl)c2c(=O)n1-c1ccccc1 [duvelisib]
Summary of the method: as §1

gandotinib = compound: Cc1cc(Nc2cc(CN3CCOCC3)c3nc(C)c(Cc4ccc(Cl)cc4F)n3n2)n[nH]1 [gandotinib]
Summary of the method: as §1

tozasertib = compound: Cc1cc(Nc2cc(N3CCN(C)CC3)nc(Sc3ccc(NC(=O)C4CC4)cc3)n2)n[nH]1 [tozasertib]
Summary of the method: as §1

doramapimod = compound: Cc1ccc(-n2nc(C(C)(C)C)cc2NC(=O)Nc2ccc(OCCN3CCOCC3)c3ccccc23)cc1 [doramapimod]
Summary of the method: as §1

bafetinib = compound: Cc1ccc(NC(=O)c2ccc(CN3CC[C@H](N(C)C)C3)c(C(F)(F)F)c2)cc1Nc1nccc(-c2cncnc2)n1 [bafetinib]
Summary of the method: as §1

[2] = compound: Cc1cccc(CC(=O)N2CCc3c2ccc(-c2cn(C)c4ncnc(N)c24)c3F)n1
Summary of the method: as §1

Sequence of UniProt P36969 (P36969 whole entry, looked up): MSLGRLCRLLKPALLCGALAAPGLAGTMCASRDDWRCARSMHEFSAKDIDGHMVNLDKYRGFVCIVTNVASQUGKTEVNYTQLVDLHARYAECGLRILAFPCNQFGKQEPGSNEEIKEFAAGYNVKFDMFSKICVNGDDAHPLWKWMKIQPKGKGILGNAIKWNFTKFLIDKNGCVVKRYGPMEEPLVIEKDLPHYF
Sequence of UniProt Q9H4A6 (Q9H4A6 whole entry, looked up): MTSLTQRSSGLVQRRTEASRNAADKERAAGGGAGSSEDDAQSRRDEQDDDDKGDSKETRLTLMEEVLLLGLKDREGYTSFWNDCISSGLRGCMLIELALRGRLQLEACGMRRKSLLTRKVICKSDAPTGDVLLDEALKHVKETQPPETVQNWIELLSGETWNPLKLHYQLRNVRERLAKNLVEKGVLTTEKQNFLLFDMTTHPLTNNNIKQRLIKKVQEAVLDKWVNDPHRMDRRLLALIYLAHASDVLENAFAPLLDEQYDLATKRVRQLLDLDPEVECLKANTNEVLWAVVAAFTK
Sequence of UniProt P19367 (P19367 whole entry, looked up): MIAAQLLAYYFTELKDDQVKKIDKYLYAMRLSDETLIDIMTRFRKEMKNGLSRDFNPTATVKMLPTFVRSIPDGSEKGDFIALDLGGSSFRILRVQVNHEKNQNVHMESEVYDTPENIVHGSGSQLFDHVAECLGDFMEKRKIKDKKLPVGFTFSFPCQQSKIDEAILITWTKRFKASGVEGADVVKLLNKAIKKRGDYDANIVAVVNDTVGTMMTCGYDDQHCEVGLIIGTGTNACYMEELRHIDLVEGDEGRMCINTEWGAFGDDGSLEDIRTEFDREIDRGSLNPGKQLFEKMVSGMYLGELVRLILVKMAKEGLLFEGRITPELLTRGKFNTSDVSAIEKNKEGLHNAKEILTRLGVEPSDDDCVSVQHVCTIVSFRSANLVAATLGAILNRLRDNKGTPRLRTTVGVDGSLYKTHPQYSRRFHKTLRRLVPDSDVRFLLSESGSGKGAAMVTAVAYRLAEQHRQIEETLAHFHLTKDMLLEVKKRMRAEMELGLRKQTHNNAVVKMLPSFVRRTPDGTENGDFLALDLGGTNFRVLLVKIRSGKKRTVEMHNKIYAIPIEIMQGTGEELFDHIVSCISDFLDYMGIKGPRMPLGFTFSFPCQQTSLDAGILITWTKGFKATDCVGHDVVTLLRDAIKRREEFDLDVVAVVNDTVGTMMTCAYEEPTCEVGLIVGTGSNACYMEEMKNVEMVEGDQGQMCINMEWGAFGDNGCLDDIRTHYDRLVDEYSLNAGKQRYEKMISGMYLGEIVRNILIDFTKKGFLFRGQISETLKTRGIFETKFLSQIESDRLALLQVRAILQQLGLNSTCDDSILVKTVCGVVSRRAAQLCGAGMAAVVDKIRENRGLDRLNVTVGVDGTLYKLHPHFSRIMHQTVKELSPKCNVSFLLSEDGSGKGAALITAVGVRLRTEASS
Sequence of UniProt Q03013 (Q03013 whole entry, looked up): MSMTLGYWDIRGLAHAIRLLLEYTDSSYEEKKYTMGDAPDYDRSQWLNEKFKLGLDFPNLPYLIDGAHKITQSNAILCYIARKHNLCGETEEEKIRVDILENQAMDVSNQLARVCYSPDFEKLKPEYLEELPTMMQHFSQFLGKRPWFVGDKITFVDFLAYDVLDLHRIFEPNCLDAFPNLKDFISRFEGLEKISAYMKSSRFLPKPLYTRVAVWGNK
Sequence of UniProt Q9BUE6 (Q9BUE6 whole entry, looked up): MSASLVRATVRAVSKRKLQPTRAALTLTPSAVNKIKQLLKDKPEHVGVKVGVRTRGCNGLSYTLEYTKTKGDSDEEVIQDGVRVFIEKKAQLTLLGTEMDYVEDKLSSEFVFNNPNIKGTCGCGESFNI
Sequence of UniProt P51617 (P51617 whole entry, looked up): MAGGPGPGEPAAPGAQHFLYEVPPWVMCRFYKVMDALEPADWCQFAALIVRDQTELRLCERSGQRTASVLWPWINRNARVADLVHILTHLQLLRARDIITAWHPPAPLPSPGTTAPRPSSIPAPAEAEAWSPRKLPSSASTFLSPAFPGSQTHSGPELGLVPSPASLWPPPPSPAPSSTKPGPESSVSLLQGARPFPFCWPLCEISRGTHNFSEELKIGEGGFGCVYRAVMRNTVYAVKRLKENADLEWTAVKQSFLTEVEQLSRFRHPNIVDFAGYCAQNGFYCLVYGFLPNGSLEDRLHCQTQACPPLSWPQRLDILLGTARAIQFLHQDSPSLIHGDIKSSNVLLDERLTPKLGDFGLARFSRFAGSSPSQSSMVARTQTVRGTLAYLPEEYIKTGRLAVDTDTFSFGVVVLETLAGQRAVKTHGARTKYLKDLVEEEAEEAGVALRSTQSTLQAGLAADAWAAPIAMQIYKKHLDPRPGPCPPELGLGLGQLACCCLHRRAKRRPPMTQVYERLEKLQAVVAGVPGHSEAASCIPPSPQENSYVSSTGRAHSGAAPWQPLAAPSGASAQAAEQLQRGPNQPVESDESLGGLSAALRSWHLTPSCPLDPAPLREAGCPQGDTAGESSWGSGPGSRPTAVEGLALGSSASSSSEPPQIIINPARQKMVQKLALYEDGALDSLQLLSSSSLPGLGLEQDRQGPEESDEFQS
Sequence of UniProt Q14145 (Q14145 whole entry, looked up): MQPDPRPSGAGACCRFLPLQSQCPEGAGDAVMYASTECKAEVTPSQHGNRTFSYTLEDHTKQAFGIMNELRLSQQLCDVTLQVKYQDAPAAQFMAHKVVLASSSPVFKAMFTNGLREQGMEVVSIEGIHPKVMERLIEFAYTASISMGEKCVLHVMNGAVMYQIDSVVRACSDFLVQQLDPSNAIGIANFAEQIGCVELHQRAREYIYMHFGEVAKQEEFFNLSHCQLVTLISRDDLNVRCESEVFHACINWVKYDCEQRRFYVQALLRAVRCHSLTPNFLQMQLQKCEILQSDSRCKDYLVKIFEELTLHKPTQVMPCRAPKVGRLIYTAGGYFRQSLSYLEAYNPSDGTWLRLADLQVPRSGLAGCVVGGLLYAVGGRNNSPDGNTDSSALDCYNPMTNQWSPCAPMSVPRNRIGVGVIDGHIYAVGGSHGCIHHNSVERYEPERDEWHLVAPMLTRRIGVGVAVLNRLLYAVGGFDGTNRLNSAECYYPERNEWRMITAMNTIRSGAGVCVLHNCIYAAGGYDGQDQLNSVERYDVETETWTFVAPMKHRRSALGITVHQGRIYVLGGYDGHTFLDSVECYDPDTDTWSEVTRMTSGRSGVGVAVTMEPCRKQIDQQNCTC
Sequence of UniProt P50053 (P50053 whole entry, looked up): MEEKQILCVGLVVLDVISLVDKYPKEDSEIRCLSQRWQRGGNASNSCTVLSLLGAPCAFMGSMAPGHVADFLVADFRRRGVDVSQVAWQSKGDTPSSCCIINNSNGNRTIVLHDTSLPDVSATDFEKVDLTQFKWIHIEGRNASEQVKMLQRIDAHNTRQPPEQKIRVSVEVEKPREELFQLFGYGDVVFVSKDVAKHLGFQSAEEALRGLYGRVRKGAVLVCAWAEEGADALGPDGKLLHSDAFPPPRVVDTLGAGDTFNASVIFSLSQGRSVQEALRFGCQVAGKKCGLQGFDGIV
Sequence of UniProt Q9H6K1 (Q9H6K1 whole entry, looked up): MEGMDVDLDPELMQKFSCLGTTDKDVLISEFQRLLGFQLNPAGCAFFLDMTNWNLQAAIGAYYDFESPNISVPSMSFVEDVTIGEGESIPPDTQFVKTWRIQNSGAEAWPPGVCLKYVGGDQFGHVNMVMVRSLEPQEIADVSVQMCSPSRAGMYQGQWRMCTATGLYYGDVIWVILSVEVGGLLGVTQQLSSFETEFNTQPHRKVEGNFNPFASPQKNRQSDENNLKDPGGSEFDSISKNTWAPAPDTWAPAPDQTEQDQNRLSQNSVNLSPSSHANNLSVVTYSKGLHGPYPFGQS
Sequence of UniProt Q1KMD3 (Q1KMD3 whole entry, looked up): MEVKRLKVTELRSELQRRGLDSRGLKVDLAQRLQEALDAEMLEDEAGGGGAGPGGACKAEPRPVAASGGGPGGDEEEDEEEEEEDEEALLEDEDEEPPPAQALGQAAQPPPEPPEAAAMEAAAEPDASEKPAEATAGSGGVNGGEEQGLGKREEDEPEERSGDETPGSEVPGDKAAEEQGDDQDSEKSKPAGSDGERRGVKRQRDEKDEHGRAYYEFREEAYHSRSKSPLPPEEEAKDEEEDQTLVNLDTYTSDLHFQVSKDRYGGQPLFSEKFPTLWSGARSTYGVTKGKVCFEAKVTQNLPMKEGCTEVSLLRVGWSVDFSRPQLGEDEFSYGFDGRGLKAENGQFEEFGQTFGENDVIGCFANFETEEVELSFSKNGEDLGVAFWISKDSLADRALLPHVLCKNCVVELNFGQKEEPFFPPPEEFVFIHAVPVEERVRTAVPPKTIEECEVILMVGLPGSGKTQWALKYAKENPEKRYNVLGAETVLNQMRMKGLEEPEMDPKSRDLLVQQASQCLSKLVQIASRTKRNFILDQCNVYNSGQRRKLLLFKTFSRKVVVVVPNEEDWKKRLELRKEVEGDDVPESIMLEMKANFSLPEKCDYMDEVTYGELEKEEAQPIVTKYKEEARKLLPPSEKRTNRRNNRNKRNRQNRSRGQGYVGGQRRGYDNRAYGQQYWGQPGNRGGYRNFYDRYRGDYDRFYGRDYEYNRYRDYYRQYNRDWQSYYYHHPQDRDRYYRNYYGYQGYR
Sequence of UniProt P12081 (P12081 whole entry, looked up): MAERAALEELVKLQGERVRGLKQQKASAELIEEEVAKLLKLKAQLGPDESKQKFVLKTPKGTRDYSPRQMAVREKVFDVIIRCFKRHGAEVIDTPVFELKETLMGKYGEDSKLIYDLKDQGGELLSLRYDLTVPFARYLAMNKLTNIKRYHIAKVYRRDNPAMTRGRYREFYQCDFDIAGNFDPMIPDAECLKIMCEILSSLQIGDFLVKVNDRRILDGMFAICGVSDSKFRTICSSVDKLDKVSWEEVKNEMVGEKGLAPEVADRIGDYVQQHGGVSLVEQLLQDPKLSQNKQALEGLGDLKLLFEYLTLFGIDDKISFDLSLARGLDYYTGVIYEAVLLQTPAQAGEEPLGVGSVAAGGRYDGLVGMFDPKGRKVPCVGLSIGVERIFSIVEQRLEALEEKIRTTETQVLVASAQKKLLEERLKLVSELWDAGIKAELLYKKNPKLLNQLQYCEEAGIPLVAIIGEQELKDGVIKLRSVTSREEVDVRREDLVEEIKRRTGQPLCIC

Target | log2 fold change (lapatinib) | log2 fold change (pictilisib) | log2 fold change (crizotinib) | log2 fold change [1] | log2 fold change (duvelisib) | log2 fold change (gandotinib) | log2 fold change (tozasertib) | log2 fold change (doramapimod) | log2 fold change (bafetinib) | log2 fold change [2]
GMIP (UniProt Q9P107) | -0.046 | -0.015 | -0.006 | 0.029 | -0.005 | -0.024 | -0.014 | -0.049 | -0.068 | 0.041
HAUS4 (UniProt Q9H6D7) | 0.021 | -0.02 | -0.083 | -0.063 | -0.031 | -0.009 | 0.042 | 0.043 | 0.003 | 0.099
GTF2H4 (UniProt Q92759) | -0.026 | 0.027 | -0.025 | 0.061 | -0.01 | -0.14 | 0.031 | 0 | -0.039 | 0.038
GSK3A (UniProt P49840) | -0.026 | 0.207 | 0.069 | -0.002 | 0.016 | 0.641 (active) | -0.017 | 0.002 | 0.008 | -0.02
INPP4A (UniProt Q96PE3) | -0.028 | -0.116 | -0.024 | -0.086 | 0.025 | 0.003 | 0.065 | 0.014 | 0.132 | 0.128
IRAK1 (UniProt P51617) | 0.023 | -0.008 | 0.799 (active) | -0.111 | -0.169 | 0.26 | -0.116 | 0.172 | -0.036 | 0.168
HDAC3 (UniProt E7ESJ6) | -0.073 | – | – | – | – | – | – | – | – | –
ISCA1 isoform 2 (UniProt Q9BUE6) | 0.054 | -0.08 | -0.011 | 0.343 (active) | 0.012 | -0.132 | -0.004 | 0.011 | 0.067 | -0.223
HNRNPUL1 (UniProt Q9BUJ2) | -0.008 | -0.05 | 0.043 | 0.005 | 0.01 | -0.013 | 0.012 | -0.107 | 0.051 | -0.023
HMGN4 (UniProt O00479) | 0.038 | -0.044 | 0.047 | 1.19 (active) | -0.074 | -0.421 | 0.078 | -0.163 | 0.6 | -0.551
HNRNPD isoform 3 (UniProt Q14103) | -0.062 | 0.126 | -0.07 | -0.08 | 0.043 | 0.094 | -0.078 | 0.045 | 0.166 | 0.033
INPPL1 (UniProt O15357) | 0.023 | 0.006 | -0.047 | -0.05 | -0.004 | -0.065 | 0.029 | 0.01 | -0.05 | 0.03
HNRNPUL2 (UniProt Q1KMD3) | -0.037 | -0.028 | -0.033 | -0.002 | 0.012 | -0.005 | 0.009 | -0.008 | -0.009 | 0.043
HMGA1 (UniProt P17096) | -0.023 | 0.03 | 0.007 | -0.27 | 0.058 | 0.069 | -0.062 | -0.02 | 0.043 | 0.036
GSTM4 (UniProt Q03013) | -0.091 | 0.073 | -0.006 | -0.118 | -0.034 | 0.011 | -0.12 | 0.076 | 0.029 | 0.051
KBTBD2 (UniProt Q8IY47) | -0.036 | -0.019 | -0.073 | -0.139 | -0.01 | 0.124 | -0.056 | -0.005 | -0.07 | 0.138
KEAP1 (UniProt Q14145) | -0.005 | -0.023 | -0.007 | 0 | 0.026 | 0.019 | -0.017 | 0.01 | 0 | 0.008
GPX4 (UniProt P36969) | -0.037 | -0.03 | -0.01 | 0.041 | -0.008 | -0.065 | 0 | -0.001 | -0.033 | -0.051
HARS (UniProt P12081) | 0.008 | 0.01 | -0.009 | 0.028 | 0.014 | -0.052 | 0.006 | 0.003 | 0.015 | -0.01
GLYR1 (UniProt Q49A26) | 0.053 | 0.045 | -0.058 | 0.019 | -0.079 | 0.045 | -0.044 | 0.11 | -0.042 | -0.04
KHK isoform 2 (UniProt P50053) | -0.066 | -0.015 | -0.032 | 0.248 (active) | 0 | -0.058 | 0.018 | 0.031 | 0.001 | -0.163
H2AFY (UniProt O75367) | -0.021 | 0.036 | 0.051 | -0.135 | 0.01 | 0.084 | -0.108 | -0.138 | -0.011 | 0.049
HK1 isoform 2 (UniProt P19367) | 0 | -0.009 | -0.023 | -0.026 | -0.033 | -0.051 | 0.038 | 0.039 | -0.023 | 0.029
ILRUN (UniProt Q9H6K1) | -0.045 | -0.033 | 0.009 | -0.025 | 0.016 | 0.012 | 0.013 | -0.028 | -0.023 | -0.017
HS1BP3 (UniProt Q53T59) | 0.024 | -0.019 | 0.006 | -0.253 (active) | -0.047 | 0.068 | 0.021 | -0.019 | -0.048 | 0.074
HSPA8 (UniProt E9PN89) | 0.046 | 0.05 | -0.31 | -0.706 (active) | 0.004 | 0.169 | 0.074 | 0.314 | -0.021 | 0.299
GOLPH3 (UniProt Q9H4A6) | 0.007 | -0.013 | -0.123 | -0.049 | 0.005 | 0.034 | 0.025 | 0.031 | -0.073 | 0.045
KDM6A (UniProt O15550) | 0.033 | 0.046 | 0.003 | -0.028 | 0.032 | 0.009 | 0.01 | 0.022 | 0.002 | 0.013
GPR108 (UniProt Q9NPR9) | 0.022 | 0.03 | -0.01 | -0.121 | -0.043 | 0.237 (active) | 0.024 | 0.04 | 0.044 | -0.043
HDHD5 (UniProt Q9BXW7) | 0.011 | 0.012 | -0.017 | -0.147 | 0.058 | -0.005 | 0.059 | 0.131 | 0.033 | 0.116

Reference: the supplement of paper PMC10849652
